Source: PubChem BioAssay (EPA / NIEHS)
Results filed as inconclusive are left out. Activity calls are given as the source filed them. Rule for the calls, unless noted: active = hit-call score of the fitted dose curve at least 0.9, where 1 is the maximum; inactive = score below 0.9.

test system: not listed separately; experiment: VALA_MIGHUV2_WoundArea: VALA Sciences human Umbilical Vein Endothelial Cell Migration (MIGHUV) Assay, Area of Scratch Wound after Recovery (AID 2284316; active = hit-call score of the fitted dose curve at least 0.9, where 1 is the maximum); conditions: not given
In short: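 HUVEC seeded at 9000 cells/well, scratched after 24 h; test chemical added within 30 min, 6-point concentration response in triplicate (0.1% DMSO vehicle). After 24 h wound recovery, cells fixed and Hoechst-stained nuclei in wound area imaged; Cytochalasin D reference control.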

Structure (SMILES) | outcome | AC50
O=C1OC(c2ccc(O)cc2)(c2ccc(O)cc2)c2ccccc21 | inactive | –
Cc1ccc(-c2cc(C(F)(F)F)nn2-c2ccc(S(N)(=O)=O)cc2)cc1 | inactive | –
Nc1nc(Cl)nc2c1ncn2[C@H]1C[C@H](O)[C@@H](CO)O1 | – | 28.9 µM (active)
COC(=O)[C@H]1[C@H]2C[C@@H]3c4[nH]c5cc(OC)ccc5c4CCN3C[C@H]2C[C@@H](OC(=O)c2cc(OC)c(OC)c(OC)c2)[C@@H]1OC | inactive | –

test system: IYD (gene 389434); experiment: CCTE_GLTED_hIYD: CCTE's human Iodotyrosine Deiodinase (xIYD) Inhibition Assay, Great Lakes Toxicology and Ecology Division (GLTED) Lab (AID 2284317; active = hit-call score of the fitted dose curve at least 0.9, where 1 is the maximum;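 note: cell-free human IYD enzyme made in baculovirus insect cells; iodide freed from monoiodotyrosine measured by cerium arsenite color change at 420 nm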); conditions: not given
In short: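 Human IYD expressed in a baculovirus-insect cell system was incubated 3 h with monoiodotyrosine and test chemical. Released iodide, separated on Dowex columns, was quantified by the Sandell-Kolthoff reaction at 420 nm; plates were normalized to MNT and DMSO/NaOH controls.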

Structure (SMILES) | AC50 | outcome
CCN(CC)CCOc1ccc(C(=C(Cl)c2ccccc2)c2ccccc2)cc1 | 16 µM (active) | –
O=Cc1ccccc1C=O | 60.2 µM (active) | –
S=c1[nH]c2ccccc2s1 | – | inactive
CCCCCCCCCCCCCCOS(=O)(=O)O | 29.6 µM (active) | –
Cc1c(C)c2c(c(C)c1O)CCC(C)(COc1ccc(CC3SC(=O)NC3=O)cc1)O2 (stereo not given) | 94.7 µM (active) | –

test system: not listed separately; experiment: CCTE_Deisenroth_5AR_NBTE_donor: CCTE's 5alpha-reductase NanoBRET Target Engagement Assay […], Deisenroth Lab (AID 2284319); conditions: actives raise or lower the signal
Protocol: CCTE_Deisenroth_5AR NBTE (5alpha-reductase NanoBRET Target Engagement Assay) is a cell-based, single-readout assay that uses HEK293T, a human kidney cell line, with measurements taken at 5 hours after chemical dosing in a 384 well plate. This assay includes a primary and secondary screen as well as an autofluorscence screen.CCTE_Deisenroth_5AR NBTE_donor is one of four assay components measured from the CCTE_Deisenroth_5AR NBTE assay. It is designed to make measurements of donor luminescence, as detected by bioluminescence intensity emission signals using spectrometry technology.Data from the assay component CCTE_Deisenroth_5AR NBTE_donor was analyzed into 1 assay endpoint. This assay endpoint, CCTE_Deisenroth_5AR NBTE_donor, was analyzed with bidirectional fitting relative to DMSO as the negative control and baseline of activity. Using a type of inducible reporter, gain or loss-of-signal activity can be used to understand changes in the donor luminescence as related to 5alpha-reductase catalytic function. Furthermore, this assay endpoint can be referred to as a secondary readout, because this assay has produced multiple assay endpoints where this one serves an artifact detection function.
For transient expression of the SRD5A2-NanoLuc fusion protein, HEK293T cells are reverse transfected with pNLF1-C-SRD5A2 expression vector and incubated for 20 hours to facilitate fusion protein expression. For assay setup, 384-well non-binding surface (NBS) microplates are pre-dispensed with test chemical across an 8-point concentration series (10 nM - 29.9 uM) with two technical replicates per run. Cell suspensions are dispensed into the microplates and incubated with test chemical for a duration of three hours. Following pre-incubation with test chemical, the testosterone tracer is dispensed into each well and incubated an additional two hours. The total incubation period with test chemical is five hours, with testosterone tracer added the final two hours to reach target engagement equilibrium. For the NanoBRET endpoint measurements, a solution of Nano-Glo substrate and extracellular NanoLuc inhibitor solution is added to each test well and immediately scanned on a plate reader configured with multichromatic emission settings for donor luminescence ([…]) and acceptor fluorescence ([…]). DMSO solvent controls are included as baseline control. Plate-matched samples are run with mock tracer conditions or testosterone tracer to discriminate any potential non-specific substrate interference.

Structure (SMILES) | outcome | AC50
CCN(CC)CCOc1ccc(C(=C(Cl)c2ccccc2)c2ccccc2)cc1 | inactive | –
O=C(O)c1[nH]n(-c2ccc(S(=O)(=O)O)cc2)c(=O)c1N=Nc1ccc(S(=O)(=O)O)cc1 | – | 35 µM (active)
O=C1c2c(O)cccc2Cc2cccc(O)c21 | inactive | –
O=C1OC(c2ccc(O)cc2)(c2ccc(O)cc2)c2ccccc21 | inactive | –
C/C=C/C=C/C(=O)O | inactive | –
CCCCCCCCCCCCCCOS(=O)(=O)O | inactive | –
CCCCC(CC)COC(=O)CCCCCCCC(=O)OCC(CC)CCCC (stereo not given) | inactive | –
Cc1c(C)c2c(c(C)c1O)CCC(C)(COc1ccc(CC3SC(=O)NC3=O)cc1)O2 (stereo not given) | inactive | –

test system: not listed separately; experiment: CCTE_Deisenroth_5AR_NBTE_acceptor: CCTE's 5alpha-reductase NanoBRET Target Engagement Assay - Autofluorescence Screen, Deisenroth Lab (AID 2284321); conditions: actives raise or lower the signal;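 note: compound fluorescence in the acceptor channel under 460 nm excitation flags autofluorescence artifacts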
In short: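 Using three independent plate-reader runs, nominal 100 uM chemicals were checked for intrinsic fluorescence (ex 460 nm). DMSO defined the baseline for bidirectional fitting.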

Structure (SMILES) | outcome
CCN(CC)CCOc1ccc(C(=C(Cl)c2ccccc2)c2ccccc2)cc1 | inactive
O=C(O)c1[nH]n(-c2ccc(S(=O)(=O)O)cc2)c(=O)c1N=Nc1ccc(S(=O)(=O)O)cc1 | inactive
O=C1c2c(O)cccc2Cc2cccc(O)c21 | inactive
O=C1OC(c2ccc(O)cc2)(c2ccc(O)cc2)c2ccccc21 | inactive
C/C=C/C=C/C(=O)O | inactive
CCCCCCCCCCCCCCOS(=O)(=O)O | inactive
CCCCC(CC)COC(=O)CCCCCCCC(=O)OCC(CC)CCCC (stereo not given) | inactive
Cc1c(C)c2c(c(C)c1O)CCC(C)(COc1ccc(CC3SC(=O)NC3=O)cc1)O2 (stereo not given) | inactive
